IMPase cell inh – IMPase inhibition in cells; inhibition (IP1 accumulation), % at 46.1 µM; AID 901; CHO-M1 cells, IP1 accumulation, HTRF TR-FRET ratio; 120,000 tested, under 10 active; active means well fitted curve in the direction sought with a large enough effect in the signal ratio, not every such curve was filed as active; inconclusive means small, poorly fitted or top-dose-only effect, or a change in a side signal; inactive means no such curve, though single readings can be large or run the other way; the % refers to the signal ratio;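 further: cells stimulated with carbachol in lithium chloride buffer; higher means more IMPase inhibition seen as more IP1 and lower FRET ratio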
Target sequence (P97697 whole entry, looked up): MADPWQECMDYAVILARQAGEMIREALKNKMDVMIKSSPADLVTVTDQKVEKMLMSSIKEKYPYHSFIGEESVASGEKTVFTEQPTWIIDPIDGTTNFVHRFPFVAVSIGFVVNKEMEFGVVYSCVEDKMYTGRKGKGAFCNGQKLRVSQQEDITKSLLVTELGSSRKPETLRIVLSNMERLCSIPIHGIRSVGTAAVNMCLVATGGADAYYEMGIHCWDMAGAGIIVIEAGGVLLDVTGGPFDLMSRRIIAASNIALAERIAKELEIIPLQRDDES
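In this qHTS, compounds (final up to 46 uM) act on CHO-M1 cells that are then activated through the M1 receptor with carbachol, in pH 7.4 buffer containing 50 mM LiCl, for 30 min. IP1 accumulation is quantified by the IP-One immunoassay.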
ALDH1A1 inh – blocks purified human ALDH1A1 activity | Potency, µM (highest dose often 75.3 µM), hits mostly inhibitors | P00352 | 220,000 compounds, 7.3% hits | Purified ALDH1A1, NADH fluorescence, propionaldehyde substrate
12-hLO inh – blocks human 12-lipoxygenase activity | 150,000 compounds, 0.12% hits | Potency, µM (doses to about 57.1 µM), hits mostly inhibitors | P18054 | purified 12-hLO, xylenol orange hydroperoxide absorbance; active means well fitted curve in the direction sought with a large enough effect; inconclusive means small, poorly fitted or top-dose-only effect, or another doubt; inactive means no such curve, though single readings can be large; an effect the other way counts as inactive or inconclusive; further: nearly all actives have a fitted effect of over 55% in size
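Purified human 12hLO (150 nM), preincubated 15 min with compound, then 40 uM arachidonic acid for 30 min, room temperature, Hepes pH 7.0 with 0.01% Triton X-100. Hydroperoxide detected by ferrous iron/xylenol orange; 573/405 nm absorbance ratio gives reaction progress.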
IMPase Li inh – membrane-permeable IMPase blocker, potentiated with lithium; CHO-M1 cells, IP1 TR-FRET (IP-One), carbachol + lithium; Potency, µM (highest dose often 59.4 µM), hits mostly inhibitors; 210,000 compounds, 0.35% hits; AID 1457; active means well fitted curve in the direction sought with a large enough effect; inconclusive means small, poorly fitted or top-dose-only effect, or another doubt; inactive means no such curve, though single readings can be large; an effect the other way counts as inactive or inconclusive;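 further: IP1 builds up when IMPase is blocked and the TR-FRET signal falls; nearly all actives have a fitted effect of over 50% in size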
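IP1 accumulation measured by competitive TR-FRET in lysed CHO-M1 cells after 30 min compound exposure at 37C, with a small lithium addition to potentiate weak responses. Hill-equation AC50 from ratio and donor-channel data.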
PNC assembly inh – perinucleolar compartment assembly inhibition. PC3M PTB-GFP, PNC prevalence imaging, 16 h; active compounds read low. 140,000 compounds, 3.1% hits. activity change (PNC), negative = inhibition, % at 10 µM. AID 2417;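 active means readout at or below -70, meaning at least 70% loss of cells showing the perinucleolar compartment, a nuclear body marking cancer cells; inconclusive means readout between -30 and a set limit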
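Read-out is percentage of cells bearing a perinucleolar compartment, from automated 20x imaging of fixed, Hoechst-stained PC3M PTB-GFP cells. Cells were seeded 4 h, then exposed 16 h to compound (23 nl of library stock) in duplicate plates.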
HPGD inh – HPGD (human) dehydrogenase inhibition | purified HPGD, NADH fluorescence kinetic, PGE2 substrate | 150,000 compounds, 4.3% hits | Potency, µM, usual class: inhibitors | P15428
Target sequence (P15428 whole entry, looked up): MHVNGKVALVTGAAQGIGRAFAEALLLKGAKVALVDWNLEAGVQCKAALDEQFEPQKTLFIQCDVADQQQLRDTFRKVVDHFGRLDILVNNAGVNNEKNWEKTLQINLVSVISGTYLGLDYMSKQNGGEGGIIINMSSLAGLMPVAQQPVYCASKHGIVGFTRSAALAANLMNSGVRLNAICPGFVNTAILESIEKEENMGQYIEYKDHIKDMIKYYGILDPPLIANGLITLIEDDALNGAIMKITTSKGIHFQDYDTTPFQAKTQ
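20 nM HPGD preincubated 15 min at room temperature with compound in 50 mM Tris-HCl pH 8, 0.01% Tween 20. Started with 1 mM NAD+ and 30 uM prostaglandin E2; NADH fluorescence (360/450 nm) read 5 times over 30-s intervals, last minus first.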
A number is an active result; [ ] = remark or other dose. Rows were chosen to be rich in hits. Some 11% of all compounds tested hit in one or more screens of this group. Unless noted, the call rests on the fitted dose curve; in most records, active means well fitted inhibition curve with a large enough effect (not every such curve was filed as active); inconclusive means small, poorly fitted or top-dose-only effect, or another doubt; inactive means no such curve, though single readings can be large or run the other way.

CCCCNC(=O)CCCn1c(=S)[nH]c2cc3c(cc2c1=O)OCO3 was read as IMPase cell inh inactive, ALDH1A1 inh inactive, 12-hLO inh inactive, IMPase Li inh inactive, PNC assembly inh inconclusive and HPGD inh 15.8µM.
`CC(C)(C)OC(=O)NCC12C=CC(O1)C1C(=O)N(Cc3ccccc3)C(=O)C12` (stereo not given) gave IMPase cell inh inactive, ALDH1A1 inh 3.16µM, 12-hLO inh inactive, IMPase Li inh inactive, PNC assembly inh inactive and HPGD inh inactive.
`O=C(COC(=O)c1cncc(Br)c1)NC1CCCCCC1` gave ALDH1A1 inh inconclusive and IMPase Li inh inactive.
For Cc1ccsc1/C=N/n1c(-c2ccccn2)n[nH]c1=S the results were ALDH1A1 inh inconclusive, 12-hLO inh inactive, IMPase Li inh inactive, PNC assembly inh inconclusive and HPGD inh 28µM.
`COc1ccc(Oc2ncc3nc(-c4ccc(F)cc4)c(=O)n(Cc4cccs4)c3n2)cc1` gave ALDH1A1 inh inconclusive and IMPase Li inh inactive.
Screening Nc1c2c(nc3ccccc13)CCC[C@H]2O returned IMPase cell inh inactive and 12-hLO inh inactive.
`O=C(NNC(=O)c1sc2cccc(Cl)c2c1Cl)NC1CCCCC1` gave IMPase cell inh inactive, ALDH1A1 inh 3.55µM, 12-hLO inh inactive, IMPase Li inh inactive, PNC assembly inh inactive and HPGD inh inactive.
For CCOC(=O)CNC(=O)CSc1nc(N)cc(N)n1 the results were IMPase cell inh inactive, ALDH1A1 inh inactive, 12-hLO inh inactive, IMPase Li inh inactive, PNC assembly inh inactive and HPGD inh inactive.
For CCOCCCNC(=O)c1ccccc1Br the results were IMPase cell inh inactive, ALDH1A1 inh inactive, 12-hLO inh inactive, IMPase Li inh inactive, PNC assembly inh inactive and HPGD inh 10µM.
`CC(=O)Nc1ccc(S(=O)(=O)N2CCN(Cc3ccccn3)CC2)cc1` gave IMPase cell inh inactive, ALDH1A1 inh inconclusive, 12-hLO inh inactive, IMPase Li inh inactive, PNC assembly inh inactive and HPGD inh inactive.
C/C(=N\NC(=O)c1csc(C)c1C)c1ccc(C)s1 was read as ALDH1A1 inh inactive, 12-hLO inh inactive, IMPase Li inh inactive, PNC assembly inh inactive and HPGD inh 14µM.
COc1cc(NC(=O)Cn2c(=O)n(Cc3ccccc3Cl)c(=O)c3cc(OC)c(OC)cc32)cc(OC)c1 was read as IMPase cell inh inactive.
Screening CC1=NN(c2ccccc2)C(=O)C1C(=O)c1ccccc1 (stereo not given) returned IMPase cell inh inactive, ALDH1A1 inh inactive, 12-hLO inh inactive, IMPase Li inh inactive, PNC assembly inh inactive and HPGD inh inactive.
For C=CCOC(=O)N[C@H](/C(C(=O)OC)=C(\C)NCc1ccccc1)c1ccc2c(c1)OCO2 the results were ALDH1A1 inh inactive, IMPase Li inh inactive and HPGD inh inactive.
`CCn1c(C)c(CS(=O)(=O)c2ccccc2)[nH]c1=O` gave ALDH1A1 inh 22µM and IMPase Li inh inactive.
Screening Cc1ccsc1/C=N/n1c(-c2ccncc2)n[nH]c1=S returned ALDH1A1 inh inactive, 12-hLO inh inactive, IMPase Li inh inactive, PNC assembly inh inactive and HPGD inh 28µM.
COc1cccc(-c2cc(NCc3cccs3)ncn2)c1 was read as ALDH1A1 inh inconclusive, 12-hLO inh inactive, IMPase Li inh inactive and HPGD inh inconclusive.
`CN1C(=O)SC(Nc2ccccc2)C1=O` (stereo not given) gave IMPase cell inh inactive, ALDH1A1 inh 31.6µM, 12-hLO inh inactive, IMPase Li inh inactive, PNC assembly inh inactive and HPGD inh inactive.
COc1ccc(S(=O)(=O)N(CC(=O)Nc2ccccc2Br)Cc2ccccc2)cc1 was read as IMPase cell inh inactive.
